Reference: PubChem BioAssay (NCATS)
Records with an inconclusive call do not appear. Calls of active or inactive are those of the source. Calls come from the whole dose curve; as a rule, active = well fitted cell-killing curve with a large enough effect; inconclusive = small, poorly fitted or top-dose-only effect, or effect the other way; inactive = flat fitted curve, though single readings scatter.

Experiments:
Experiment in all cases: Primary qHTS to identify gynecologic anti-cancer compounds using libraries of approved drugs and bioactive compounds (AID 1345084); note: nearly all actives have a fitted effect of over 55% in size
[1] = tested on: C33A; conditions: Gynecologic cancer cell panel viability, ATPlite luminescence, 48 h; series mostly up to 57.5 µM
In short: (§1)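 Cell viability after 48 h drug treatment, ATPlite luminescence readout; five doses.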

[2] = tested on: CASKI; conditions: Gynecologic cancer cell panel viability, ATPlite luminescence, 48 h; series mostly up to 57.5 µM
In short: as §1

[3] = tested on: Es-2; conditions: Gynecologic cancer cell panel viability, ATPlite luminescence, 48 h; series mostly up to 57.5 µM
In short: as §1

[4] = tested on: HeLa; conditions: Gynecologic cancer cell panel viability, ATPlite luminescence, 48 h; series mostly up to 57.5 µM
In short: as §1

[5] = tested on: Hek293T; conditions: Gynecologic cancer cell panel viability, ATPlite luminescence, 48 h, control line for the selectivity index; series mostly up to 57.5 µM
In short: as §1

[6] = tested on: JEG-3; conditions: Gynecologic cancer cell panel viability, ATPlite luminescence, 48 h; series mostly up to 57.5 µM
In short: as §1

[7] = tested on: OV90; conditions: Gynecologic cancer cell panel viability, ATPlite luminescence, 48 h; series mostly up to 57.5 µM
In short: as §1

[8] = tested on: PA-1; conditions: Gynecologic cancer cell panel viability, ATPlite luminescence, 48 h; series mostly up to 57.5 µM
In short: as §1

[9] = tested on: SKOV3; conditions: Gynecologic cancer cell panel viability, ATPlite luminescence, 48 h; series mostly up to 57.5 µM
In short: as §1

[10] = tested on: Tov-21-G; conditions: Gynecologic cancer cell panel viability, ATPlite luminescence, 48 h; series mostly up to 57.5 µM
In short: as §1

[11] = tested on: Tov112D; conditions: Gynecologic cancer cell panel viability, ATPlite luminescence, 48 h; series mostly up to 57.5 µM
In short: as §1
% is set by controls: 0 for no effect and ±100 for the full control effect.

CC1=C(COC2OC(CO)C(O)C(O)C2O)C(C(CO)C(=O)O)CC1 (stereo not given)
inactive: Potency [1] | Potency [2] | Potency [3] | Potency [4] | Potency [5] | Potency [6] | Potency [7] | Potency [8] | Potency [9] | Potency [10] | Potency [11]

CC1(C)C[C@H](O)C[C@@]2(C)OC(=O)C=C12
inactive: Potency [1] | Potency [2] | Potency [3] | Potency [4] | Potency [5] | Potency [6] | Potency [7] | Potency [8] | Potency [9] | Potency [10] | Potency [11]

CC(O)(CC(=O)O)CC(=O)OCc1ccc(O[C@@H]2O[C@H](CO)[C@@H](O)[C@H](O)[C@H]2O)cc1 (stereo not given in full)
inactive: Potency [1] | Potency [2] | Potency [3] | Potency [4] | Potency [5] | Potency [6] | Potency [7] | Potency [8] | Potency [9] | Potency [10] | Potency [11]

CO/N=C(/C(=O)N[C@@H]1C(=O)N2C(C(=O)O)=C(Cn3ccc(=N)n3CCO)CS[C@H]12)c1csc(N)n1
inactive: Potency [1] | Potency [2] | Potency [3] | Potency [4] | Potency [5] | Potency [6] | Potency [7] | Potency [8] | Potency [9] | Potency [10] | Potency [11]

Cc1ccc(-c2c(C(=O)CF)n(CCCO)c3ncnc(N)c23)cc1
inactive: Potency [1] | Potency [2] | Potency [3] | Potency [4] | Potency [5] | Potency [6] | Potency [7] | Potency [8] | Potency [9] | Potency [10] | Potency [11]

C[C@@H]1O[C@@H](O[C@H]2[C@H](O[C@H]3[C@H](O[C@H]4CC[C@@]5(C)C(CC[C@]6(C)C5CC=C5[C@@H]7CC(C)(C)C[C@@H](O)[C@]7(C)CC[C@]56C)[C@@]4(C)CO)O[C@H](C(=O)O)[C@@H](O)[C@@H]3O)OC[C@H](O)[C@@H]2O)[C@H](O)[C@H](O)[C@H]1O (stereo not given in full)
inactive: activity change, negative = cytotoxicity [1] -0.169% [at 11.6 µM] | activity change, negative = cytotoxicity [2] -2.47% [at 11.6 µM] | activity change, negative = cytotoxicity [3] 1.77% [at 11.6 µM] | activity change, negative = cytotoxicity [4] 0% [at 11.6 µM] | activity change, negative = cytotoxicity [5] -7.13% [at 11.6 µM] | activity change, negative = cytotoxicity [6] -0.873% [at 11.6 µM] | activity change, negative = cytotoxicity [7] -3.06% [at 11.6 µM] | activity change, negative = cytotoxicity [8] -1.53% [at 11.6 µM] | activity change, negative = cytotoxicity [9] -7.2% [at 11.6 µM] | activity change, negative = cytotoxicity [10] -1.97% [at 11.6 µM] | activity change, negative = cytotoxicity [11] -12.3% [at 11.6 µM]

C[C@H](NC(c1cccc(C[P+](=O)O)c1)[C@H](C)O)c1ccc(Cl)c(Cl)c1 (stereo not given in full)
inactive: Potency [1] | Potency [2] | Potency [3] | Potency [4] | Potency [5] | Potency [6] | Potency [7] | Potency [8] | Potency [9] | Potency [10] | Potency [11]

Cc1cccc(Oc2cnc(=O)[nH]c2)c1
inactive: Potency [1] | Potency [2] | Potency [3] | Potency [4] | Potency [5] | Potency [6] | Potency [7] | Potency [8] | Potency [9] | Potency [10] | Potency [11]

C/C1=C\CCC(C)CCO[C@@H]2O[C@H](CO[C@@H]3OC[C@H](O)[C@H](O)[C@H]3OC1=O)[C@@H](O)[C@H](O)[C@H]2O (stereo not given in full)
inactive: Potency [1] | Potency [2] | Potency [3] | Potency [4] | Potency [5] | Potency [6] | Potency [7] | Potency [8] | Potency [9] | Potency [10] | Potency [11]

O=C1NC(=O)C(c2cn(-c3ccccc3)nc2-c2ccc(F)cc2)N1 (stereo not given)
inactive: Potency [1] | Potency [2] | Potency [3] | Potency [4] | Potency [5] | Potency [6] | Potency [7] | Potency [8] | Potency [9] | Potency [10] | Potency [11]

CC1(C(=O)O)CCCC2(C)C3=CCC4CC3(CCC12)CC4CO (stereo not given)
inactive: Potency [1] | Potency [2] | Potency [3] | Potency [4] | Potency [5] | Potency [6] | Potency [7] | Potency [8] | Potency [9] | Potency [10] | Potency [11]

COc1ccc([C@H]2CNC(=O)C2)cc1OC1CCCC1
inactive: Potency [1] | Potency [2] | Potency [3] | Potency [4] | Potency [5] | Potency [6] | Potency [7] | Potency [8] | Potency [9] | Potency [10] | Potency [11]

C/C=C/c1ccc2c(c1)[C@@H](C)[C@H](c1ccc(O)cc1)O2
inactive: Potency [1] | Potency [2] | Potency [3] | Potency [4] | Potency [5] | Potency [6] | Potency [7] | Potency [8] | Potency [9] | Potency [10] | Potency [11]

C[C@@H]1O[C@@H](O[C@H]2[C@H](O)[C@@H](O)[C@H](OC3CCC4(C)C5CCC(C)(C(CO)OC6OC(CO)C(O)C(O)C6O)CC5=CCC4C3(C)C)O[C@@H]2CO)[C@H](O)[C@H](O)[C@H]1O (stereo not given in full)
inactive: Potency [1] | Potency [2] | Potency [3] | Potency [4] | Potency [5] | Potency [6] | Potency [7] | Potency [8] | Potency [9] | Potency [10] | Potency [11]

C[C@@H]1[C@H]2[C@H](O[C@@H]3O[C@H](CO)[C@@H](O)[C@H](O)[C@H]3O)OC=C(C(=O)O)[C@H]2C[C@@H]1O
inactive: Potency [1] | Potency [2] | Potency [3] | Potency [4] | Potency [5] | Potency [6] | Potency [7] | Potency [8] | Potency [9] | Potency [10] | Potency [11]
